Measured values taken from PubChem BioAssay (NCI).
Values joined by “and” are separate entries in the source; they are usually repeats but may differ in a detail not shown here. Equal entries are not always repeated. This is part of a sample that, as a whole, favours compounds with a hit. Of some 83,000 tested, about 20% had one in any assay.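 Plates (96-well) were seeded with cells, treated with compound at one concentration, and incubated for 48 hours before percent growth was determined.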 Active and inactive are the calls of the source. How the source made its calls: active means growth percent below 10; inactive means the rest.

What was measured:
Test in all cases: NCI-60 one-dose screen, 48 h (100 = growth as untreated, 0 = no growth, -100 = all killed)
TK-10 renal = tested on: TK-10 renal
SK-MEL-2 melanoma = settings: 10 µM unless noted
EKVX NSCLC = settings: 10 µM
SN12C renal = settings: 10 µM unless noted
ACHN renal = settings: 10 µM unless noted
CAKI-1 renal = settings: 10 µM unless noted
A498 renal = settings: 10 µM unless noted
CCRF-CEM leukemia = settings: 10 µM
MOLT-4 leukemia = settings: 10 µM unless noted
UO-31 renal = settings: 10 µM unless noted

Row | Structure (SMILES) | growth (TK-10 renal; 10 µM) | growth (TK-10 renal; 100 µM) | growth (TK-10 renal; 10 µM unless noted) | growth (SK-MEL-2 melanoma) | growth (EKVX NSCLC) | growth (SN12C renal) | growth (ACHN renal) | growth (CAKI-1 renal) | growth (A498 renal) | growth (CCRF-CEM leukemia) | growth (MOLT-4 leukemia) | growth (UO-31 renal)
1 | COc1ccc2cc1Oc1ccc(cc1)C[C@H]1c3cc(c(OC)cc3CCN1C)Oc1c(OC)c(OC)cc3c1[C@H](C2)N(C)CC3 | 76.7% (inactive) | 71.7% (inactive) and 56.9% (inactive) |  |  |  |  |  |  |  |  |  | 
2 | CC1CCC2(C(=O)O)CCC3(C)C(=CCC4C5(C)CCC(O)C(C)(C)C5CCC43C)C2C1C (centres undefined) | 90.6% (inactive) and 88.5% (inactive) | -77.6% (active) and -96.8% (active) |  |  |  |  |  |  |  |  |  | 
3 | O=C1NC(N/N=C\C(O)C(O)C(O)CO)=N/C1=C/c1ccc(Cl)cc1 (centres undefined) |  |  | 54.4% [100 µM] (inactive) and -100% [100 µM] (active) and 89.6% [100 µM] (inactive) |  |  |  |  |  |  |  |  | 
4 | CC1=C/C(O)CC(=O)Cc2nc(co2)C(=O)N2CCC=C2C(=O)OC(C(C)C)C(C)/C=C\C(=O)NC/C=C\1 (centres undefined) |  |  | 127% (inactive) | 21.8% (inactive) | 90.2% (inactive) | 87.9% (inactive) | 86.2% (inactive) | 81% (inactive) | 90.9% (inactive) | 37% (inactive) | 77.4% (inactive) | 
5 | CC(=O)OC(C)C(=O)NCC(C)O (centres undefined) |  |  | 113% (inactive) | 110% (inactive) |  | 106% (inactive) | 102% (inactive) | 108% (inactive) | 98.2% (inactive) | 98.9% (inactive) | 98.1% (inactive) | 
6 | Fc1ccc([I+]c2ccc(F)cc2)cc1 |  |  | 71.2% (inactive) | 68.8% (inactive) |  | 92.9% (inactive) | 79.5% (inactive) | 61.2% (inactive) | 78.3% (inactive) | 48.2% (inactive) | 54.8% (inactive) | 
7 | N#CC(C#N)N=Nc1cc(Cl)ccc1Cl |  |  | 105% (inactive) | 85.6% (inactive) |  | 103% (inactive) | 94.1% (inactive) |  | 110% (inactive) |  | 92.4% (inactive) | 
8 | CC(=O)NCC(=O)c1ccc([N+](=O)[O-])cc1 |  |  |  | 136% (inactive) | 102% (inactive) | 105% (inactive) | 103% (inactive) | 103% (inactive) | 81.2% (inactive) |  | 98.4% (inactive) | 
9 | Nc1cc(N)c(N)cc1N |  |  | 101% (inactive) | -62.5% (active) | 57.5% (inactive) | -69.7% (active) | 8.63% (active) | 82.5% (inactive) | 99.8% (inactive) |  | 83.2% (inactive) | 
10 | CCCCOc1ccc(Nc2cc(Cl)ccc2C(=O)O)cn1 |  |  | 112% (inactive) and 121% (inactive) | 79.3% (inactive) and 112% (inactive) | 101% (inactive) and 98.6% (inactive) | 94.2% (inactive) and 104% (inactive) | 106% (inactive) and 89.9% (inactive) | 97.7% (inactive) and 94.4% (inactive) | 102% (inactive) | 82.3% (inactive) and 95% (inactive) |  | 
11 | CN(C)CC1CCCCCC(CN(C)C)C1=O (centres undefined) |  |  | -22.3% (active) | 106% (inactive) | 111% (inactive) | 94.9% (inactive) | -49.8% (active) | -48.5% (active) | 117% (inactive) | -23.7% (active) | 20.7% (inactive) | 
12 | CCCCCCCCCCNC(=O)CI |  |  | 15.5% (inactive) | -50.1% (active) |  | 33.9% (inactive) | -93.7% (active) | -93.5% (active) | 111% (inactive) | -47.1% (active) | -28.9% (active) | -90.1% (active)
13 | O=C1OC(c2ccccc2)=N/C1=C\c1ccccc1 |  |  | 117% (inactive) | 116% (inactive) |  | 102% (inactive) | 104% (inactive) | 110% (inactive) |  |  | 105% (inactive) | 
14 | O=[N+]([O-])c1cccc(SSc2cccc([N+](=O)[O-])c2)c1 |  |  | 109% (inactive) | 98.5% (inactive) | 106% (inactive) | 93.7% (inactive) | 99.5% (inactive) | 103% (inactive) | 119% (inactive) | 50.6% (inactive) |  | 
15 | COc1ccc(Nc2ccc3ccccc3c2)cc1 |  |  | 77.2% (inactive) | 67.2% (inactive) | 92.8% (inactive) | 76.9% (inactive) | 92% (inactive) | 52.3% (inactive) | 52.8% (inactive) | 56.9% (inactive) | 71.5% (inactive) | 
16 | O=C(Cc1ccccc1)c1ccc(O)c(Cl)c1 |  |  | 47.4% (inactive) | 64.9% (inactive) | 66.1% (inactive) | 31.1% (inactive) | 37.6% (inactive) | 42.1% (inactive) | 105% (inactive) | -27.2% (active) | 22.6% (inactive) | 
17 | CC(C)NCC(O)c1ccc(O)c(O)c1 (centres undefined) |  |  | 92.5% (inactive) and 87.4% (inactive) | 110% (inactive) and 240% (inactive) | 104% (inactive) and 85% (inactive) and 91.2% (inactive) | 76.5% (inactive) and 91.4% (inactive) and 92.8% (inactive) | 89.6% (inactive) and 104% (inactive) | 93.6% (inactive) and 83.6% (inactive) | 95.8% (inactive) and 119% (inactive) and 78.3% (inactive) | 90.8% (inactive) and 100% (inactive) and 103% (inactive) | 98.5% (inactive) and 95.2% (inactive) and 98.8% (inactive) | 
18 | CCOC(=O)c1c(C)cc(=O)oc1C |  |  | 121% (inactive) | 125% (inactive) |  | 98.6% (inactive) | 104% (inactive) |  |  | 100% (inactive) | 101% (inactive) | 88.9% (inactive)
19 | CCCCNc1ccc(Nc2ccccc2)cc1 |  |  | 73.6% (inactive) | 87.3% (inactive) | 37% (inactive) | 71.9% (inactive) | 77.6% (inactive) | 94.6% (inactive) | 82.7% (inactive) |  | 84.6% (inactive) | 
20 | Nc1ncnc2c1ncn2C1OC(COP(=O)(O)O)C(O)C1O (centres undefined) |  |  | 122% (inactive) |  | 113% (inactive) | 99.9% (inactive) | 103% (inactive) | 106% (inactive) |  |  |  | 100% (inactive)

Row | Structure (SMILES) | growth (TK-10 renal; 10 µM) | growth (TK-10 renal; 100 µM) | growth (TK-10 renal; 10 µM unless noted) | growth (SK-MEL-2 melanoma) | growth (EKVX NSCLC) | growth (SN12C renal) | growth (ACHN renal) | growth (CAKI-1 renal) | growth (A498 renal) | growth (CCRF-CEM leukemia) | growth (MOLT-4 leukemia) | growth (UO-31 renal)
21 | O=C(O)CCCl |  |  | 107% (inactive) | 123% (inactive) |  | 107% (inactive) | 101% (inactive) | 102% (inactive) | 99.1% (inactive) | 93% (inactive) | 109% (inactive) | 
22 | CC(C)(O)C(=O)O |  |  | 98.9% (inactive) | 112% (inactive) | 94% (inactive) | 102% (inactive) | 104% (inactive) | 101% (inactive) | 103% (inactive) |  | 108% (inactive) | 
23 | ClCCOCCOc1ccc(C2CCCCC2)cc1 |  |  | 108% (inactive) | 102% (inactive) |  | 96.3% (inactive) | 108% (inactive) | 97.3% (inactive) | 73.1% (inactive) | 107% (inactive) | 120% (inactive) | 
24 | NC(=O)NCCCC(N)C(=O)O (centres undefined) |  |  | 99.3% (inactive) | 95.4% (inactive) |  | 104% (inactive) | 98.7% (inactive) | 84.6% (inactive) | 113% (inactive) |  |  | 82.8% (inactive)
25 | Nc1nc(N)c2[nH]cnc2n1 |  |  | 121% (inactive) | 109% (inactive) | 97.5% (inactive) | 102% (inactive) | 89.3% (inactive) | 84.6% (inactive) | 109% (inactive) | 98.2% (inactive) |  | 
26 | O=C1CSC2=NCCN12 |  |  | 101% (inactive) and 106% (inactive) | 89% (inactive) | 99% (inactive) and 64.7% (inactive) | 106% (inactive) and 93.2% (inactive) | 98.1% (inactive) and 103% (inactive) | 95.6% (inactive) | 92.8% (inactive) and 99.7% (inactive) |  | 106% (inactive) and 67.1% (inactive) | 
27 | O=C1c2c(O)ccc(O)c2C(=O)c2c(NCCNCCO)ccc(NCCNCCO)c21 |  |  | -35% (active) and -7% (active) | -87.6% (active) and -70.5% (active) | -17.7% (active) and -29.5% (active) | -45.7% (active) and -49.7% (active) | -52.9% (active) and -45.2% (active) | -17.2% (active) and -31% (active) | -80.1% (active) | -24.9% (active) and -30.9% (active) | 2.98% (active) and -18.1% (active) | 
28 | O=C(CO)C(O)C(O)C(O)C(O)CO (centres undefined) |  |  | 106% (inactive) and 102% (inactive) | 104% (inactive) and 108% (inactive) |  | 99.8% (inactive) and 97.3% (inactive) | 110% (inactive) and 109% (inactive) | 102% (inactive) and 101% (inactive) | 97.5% (inactive) and 100% (inactive) |  | 106% (inactive) and 95.8% (inactive) | 
29 | Cn1cnc([N+](=O)[O-])c1Sc1ncn[nH]1 |  |  | 106% (inactive) |  | 101% (inactive) | 101% (inactive) | 110% (inactive) | 68.4% (inactive) | 117% (inactive) |  |  | 82.9% (inactive)
30 | CCc1cc(C)cc(O)c1 |  |  | 98.6% (inactive) |  | 101% (inactive) | 105% (inactive) | 117% (inactive) | 108% (inactive) | 102% (inactive) | 98.4% (inactive) | 98.1% (inactive) | 
31 | Cl |  |  | 109% (inactive) |  | 100% (inactive) | 104% (inactive) | 104% (inactive) | 95.6% (inactive) | 88.1% (inactive) |  | 88.5% (inactive) | 
32 | Brc1ccc(SSc2ccc(Br)cc2)cc1 |  |  | 97.1% (inactive) | 101% (inactive) |  | 63.8% (inactive) | 109% (inactive) | 106% (inactive) | 71.2% (inactive) | 8.01% (active) |  | 49.6% (inactive)
33 | c1ccc(CNCCNCc2ccccc2)cc1 |  |  | 119% (inactive) | 102% (inactive) |  | 105% (inactive) | 99.7% (inactive) | 98.5% (inactive) | 96.5% (inactive) |  |  | 
34 | CCCCCCCCCCCCCCCc1ccc(N)c(OC2OC(CO)C(O)C(O)C2O)c1 (centres undefined) |  |  | 113% (inactive) | 80.6% (inactive) | 81.6% (inactive) | 87.6% (inactive) | 86.1% (inactive) |  | 79.2% (inactive) | 5.48% (active) |  | 
35 | OC1COC(OCc2ccccc2)C(O)C1O (centres undefined) |  |  |  | 99% (inactive) |  | 99.4% (inactive) | 106% (inactive) | 105% (inactive) | 92.9% (inactive) |  |  | 
36 | O=c1n(CC2CO2)c(=O)n(CC2CO2)c(=O)n1CC1CO1 (centres undefined) |  |  | 77.9% (inactive) |  |  | 46.7% (inactive) | 19.8% (inactive) | -7.84% (active) | 88.4% (inactive) |  |  | 
37 | COc1ccc(N/C=C/C2=[N+](C)c3ccccc3C2(C)C)c(OC)c1 |  |  | 106% (inactive) | 114% (inactive) |  | 96.6% (inactive) | 104% (inactive) | 81.9% (inactive) |  | 90.7% (inactive) |  | 78.8% (inactive)
38 | Cc1cc(-c2cc(C)c(O)c(C)c2)cc(C)c1O |  |  | 90.5% (inactive) | 73.5% (inactive) | 68.2% (inactive) | 90.5% (inactive) | 92.1% (inactive) | 59.4% (inactive) |  | 82.6% (inactive) |  | 
39 | OCCN1CCCCCCC1 |  |  | 99.9% (inactive) | 112% (inactive) |  | 93.7% (inactive) | 103% (inactive) | 93.2% (inactive) | 100% (inactive) |  |  | 88% (inactive)
40 | Cc1ccc(S(=O)(=O)c2ccccc2)cc1 |  |  | 51.6% (inactive) | 38.6% (inactive) | 76.7% (inactive) | 50.4% (inactive) | 56% (inactive) | 25.4% (inactive) | 28% (inactive) | 11.5% (inactive) |  | 
